Assay outcomes as filed in PubChem.
In the library only some 1.6% were active in any assay of this set; here they are far more common.
NPR2 activator: GC-B (human) receptor activation; P20594; HEK293-GC-B cells, CNP EC30, cGMP TR-FRET; 0% at EC30 CNP, 100% saturating CNP; activation, % at 10 µM; 370,000 tested, 0.11% active; AID 1920062;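 active = activation at 10 µM reaching about 35% in either raw or pattern-adjusted values, limit read from the data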
V-ATPase pHluor: regulators of yeast V-ATPase proton transport; AID 504577; response, % at 10 µM; S. cerevisiae, pHLuorin cytosolic pH fluorescence; 350,000 tested, 0.37% active; in the data active = response mostly above about 7.3%, no sharp cut-off; inactive = mostly below about 5.4%; note: actives read high
Rev-erbA mod: modulators of human Rev-erb alpha DNA binding. Rev-erbα–FITC-DNA binding, fluorescence polarization, 90 min. 370,000 tested, 0.79% active. AID 1259318. P20393. activity, % at 10 µM;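 active = activity above about 14%, limit read from the data; passing the limit was not always enough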;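 note: 0% = DMSO wells with 35 nM protein and 100% = DMSO wells with 750 nM protein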
Target sequence (P20393 whole entry, looked up): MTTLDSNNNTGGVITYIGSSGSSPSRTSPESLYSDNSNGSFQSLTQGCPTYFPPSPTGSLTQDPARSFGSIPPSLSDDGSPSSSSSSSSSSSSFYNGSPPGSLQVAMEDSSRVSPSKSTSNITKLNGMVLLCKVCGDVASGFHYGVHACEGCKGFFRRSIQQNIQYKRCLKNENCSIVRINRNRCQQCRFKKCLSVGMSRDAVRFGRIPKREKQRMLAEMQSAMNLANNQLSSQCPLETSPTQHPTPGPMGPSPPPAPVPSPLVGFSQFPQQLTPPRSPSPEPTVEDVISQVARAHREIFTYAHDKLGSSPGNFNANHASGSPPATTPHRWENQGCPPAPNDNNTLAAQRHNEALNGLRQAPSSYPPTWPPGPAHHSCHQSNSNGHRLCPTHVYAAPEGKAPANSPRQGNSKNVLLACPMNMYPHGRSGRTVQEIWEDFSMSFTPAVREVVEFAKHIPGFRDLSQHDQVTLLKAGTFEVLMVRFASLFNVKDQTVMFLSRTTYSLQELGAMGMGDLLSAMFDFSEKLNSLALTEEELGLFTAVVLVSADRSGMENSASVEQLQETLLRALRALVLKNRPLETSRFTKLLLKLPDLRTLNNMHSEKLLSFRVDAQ
GC-A act: GC-A (human) enzyme activation | P16066 | HEK293 GC-A cells, cGMP TR-FRET, EC30 ANP; 0% at EC30 ANP, 100% saturating ANP | activation, % at 10 µM | 370,000 tested, 0.14% active | AID 1671463; in the data active = activation above about 40%
PG9 Ab binder: binds the HIV-1 gp120 antibody PG9; TR-FRET gp120-PG9 antibody binding; inhibition, % at 6.7 µM; 360,000 tested, 0.43% active; AID 624416; in the data active = inhibition above about 8.5%
An asterisk follows results filed as active.

How did O1[As]2O[As]3O[As]1O[As](O2)O3 do in these assays?
Rev-erbA mod: -8

Results for CCOC(=O)c1c(C)n(Cc2ccccc2)c2ccc(OCC(O)CN3C(=O)CNC3=O)cc12 (stereo not drawn) ?
NPR2 activator: 26; V-ATPase pHluor: -1; Rev-erbA mod: 6; GC-A act: 28; PG9 Ab binder: -3

What do the screens show for `O=C(Cn1ncc2c3ccccc3n(Cc3ccccc3F)c2c1=O)N1CCC2(CC1)OCCO2`?
NPR2 activator: 42*; V-ATPase pHluor: 1; Rev-erbA mod: -5; GC-A act: 29; PG9 Ab binder: 0

What do the screens show for `C=COCCn1c(C)c(C(C)=O)c2cc(O)ccc21`?
NPR2 activator: -2; V-ATPase pHluor: -1; Rev-erbA mod: -3; GC-A act: 25; PG9 Ab binder: -2

Results for CNc1ccc(C(=O)CC(O)CCC(C)C2OC(=O)CC(O)CC(=O)CC(O)CC(O)CC(O)CC(O)CC3(O)CC(O)C(C(=O)OC)C(CC(O[C@@H]4O[C@H](C)[C@@H](O)[C@H](N)[C@@H]4O)/C=C/C=C/C=C/C=C/C=C/C=C/C=C/C2C)O3)cc1 (stereo partly drawn) ?
Rev-erbA mod: 6

What do the screens show for `CCOC(=O)c1c(C)n(Cc2ccc3c(c2)OCO3)c2ccc(O)cc12`?
NPR2 activator: 28; V-ATPase pHluor: -2; Rev-erbA mod: -3; GC-A act: 79*; PG9 Ab binder: 0

Results for CCOC(=O)c1c(C)n(Cc2ccc(F)cc2)c2ccc(O)cc12 ?
NPR2 activator: 7; V-ATPase pHluor: -4; Rev-erbA mod: 2; GC-A act: 67*; PG9 Ab binder: 2

Results for CC(=O)O[C@H]1C[C@H](O[C@H]2[C@@H](O)C[C@H](O[C@H]3[C@@H](O)C[C@H](O[C@H]4CC[C@@]5(C)C(CCC6C5C[C@@H](O)[C@]5(C)[C@@H](C7=CC(=O)OC7)CC[C@]65O)C4)O[C@@H]3C)O[C@@H]2C)O[C@H](C)[C@H]1O[C@@H]1O[C@H](CO)[C@@H](O)[C@H](O)[C@H]1O (stereo partly drawn) ?
Rev-erbA mod: 0

How did O=C1NC(=O)C(=Cc2ccc(SC3CCCCC3)o2)C(=O)N1 do in these assays?
NPR2 activator: 17; V-ATPase pHluor: -9; Rev-erbA mod: -10; GC-A act: 55*; PG9 Ab binder: -1

Results for O=[N+]([O-])C(Br)(CO)CO ?
Rev-erbA mod: 0

Results for CC(C)(C)C(=O)c1cn(CC(=O)NCc2ccco2)c2ccccc12 ?
NPR2 activator: 3; V-ATPase pHluor: 5; Rev-erbA mod: 4; GC-A act: 1; PG9 Ab binder: -1

How did COc1cc(/C=C/c2nc3ccccc3c(=O)n2-c2cccc(O)c2)ccc1O do in these assays?
NPR2 activator: 49*; V-ATPase pHluor: -2; Rev-erbA mod: -8; GC-A act: 24; PG9 Ab binder: -1

Results for COC(=O)c1c(C)n(Cc2ccc3c(c2)OCO3)c2ccc(O)cc12 ?
NPR2 activator: 22; V-ATPase pHluor: -3; Rev-erbA mod: 1; GC-A act: 78*; PG9 Ab binder: 0

Results for CN1C(=O)NC(=O)/C(=C/c2ccc([N+](=O)[O-])o2)C1=O ?
NPR2 activator: 4; V-ATPase pHluor: 3; Rev-erbA mod: -4; GC-A act: -4; PG9 Ab binder: -8

How did COP(=S)(OC)Oc1cc(Cl)c(Cl)cc1Cl do in these assays?
Rev-erbA mod: 4

Results for COC(=O)C1=C(c2ccc(OC(F)(F)F)cc2)C[C@@H]2CC[C@H]1N2C(=O)NCCO ?
NPR2 activator: 6; V-ATPase pHluor: -1; Rev-erbA mod: -2; GC-A act: 2; PG9 Ab binder: 0

What do the screens show for `CCOC(=O)c1c(C)n(Cc2ccco2)c2ccc(O)cc12`?
NPR2 activator: -2; V-ATPase pHluor: 4; Rev-erbA mod: -4; GC-A act: 50*; PG9 Ab binder: 0

How did COc1ccc(OC)c(N2C(=O)NC(=O)/C(=C\c3ccc([N+](=O)[O-])s3)C2=O)c1 do in these assays?
NPR2 activator: -4; V-ATPase pHluor: 133*; Rev-erbA mod: -6; GC-A act: -4; PG9 Ab binder: -3

Results for COc1ccc(C(O)CNC(C)C)c(F)c1OC (stereo not drawn) ?
NPR2 activator: 5; V-ATPase pHluor: 27*; Rev-erbA mod: 1; GC-A act: 1; PG9 Ab binder: -1

How did O=C1NC(=O)C(=Cc2ccc(-c3cc(Cl)ccc3[N+](=O)[O-])o2)C(=O)N1 do in these assays?
NPR2 activator: 17; V-ATPase pHluor: 4; Rev-erbA mod: -11; GC-A act: 50*; PG9 Ab binder: -1

How did O=[N+]([O-])c1ccc(N2CCCCC2)c2ncccc12 do in these assays?
NPR2 activator: -2; V-ATPase pHluor: -1; Rev-erbA mod: 10; GC-A act: 2; PG9 Ab binder: -2

How did Cc1ccc(N2C(=O)NC(=O)/C(=C/c3cnn(-c4ccc(C)cc4)c3)C2=O)cc1 do in these assays?
NPR2 activator: 10; V-ATPase pHluor: 6; Rev-erbA mod: 3; GC-A act: 57*; PG9 Ab binder: 1

How did CN1C[C@H](C(=O)N[C@]2(C)C[C@@]3(O)C4CCCN4C(=O)[C@H](Cc4ccccc4)N3C2=O)C=C2c3cccc4[nH]cc(c34)C[C@H]21 (stereo partly drawn) do in these assays?
Rev-erbA mod: 5

Results for COC(=O)C1=C(c2ccc(OC(F)(F)F)cc2)C[C@@H]2CC[C@H]1N2C(=O)NCC1CC1 ?
NPR2 activator: 126*; V-ATPase pHluor: -4; Rev-erbA mod: 5; GC-A act: 0; PG9 Ab binder: -1

How did O=C1NC(=O)N(c2ccccc2)C(=O)/C1=C\c1ccc([N+](=O)[O-])s1 do in these assays?
NPR2 activator: 4; V-ATPase pHluor: 136*; Rev-erbA mod: -2; GC-A act: -3; PG9 Ab binder: -2

What do the screens show for `O=c1cccc2n1C[C@H]1CNC[C@H]2C1`?
Rev-erbA mod: -2

Results for COc1ccc(-n2c(O)c(/C=C3\C=Nc4ccc(Br)cc43)c(=O)[nH]c2=O)cc1 ?
NPR2 activator: 30; V-ATPase pHluor: 1; Rev-erbA mod: -1; GC-A act: 41*; PG9 Ab binder: -1

Results for O=C(O)CCn1cc(C=C2C(=O)NC(=O)NC2=O)c(-c2ccc(Br)cc2)n1 ?
NPR2 activator: -7; V-ATPase pHluor: -2; Rev-erbA mod: -2; GC-A act: 1; PG9 Ab binder: 0

How did COC(=O)[C@@]1(O)c2c(oc3cccc(O)c3c2=O)C=C[C@H]1O do in these assays?
NPR2 activator: -3; Rev-erbA mod: 0; GC-A act: 9
